Experimental data reported in PubChem BioAssay (NCI).
This is part of a sample that, as a whole, favours compounds with a hit. Of some 83,000 tested, about 20% had one in any assay.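 Cell lines were cultured in 96-well plates, exposed to a single compound concentration, and assessed for percent growth 48 hours later.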 Values without a mark were called inactive. The source made the active and inactive calls. Rule for the calls: active = growth percent below 10; inactive = the rest.

test system: HOP-62 NSCLC; experiment: NCI-60 one-dose screen, 48 h (100 = growth as untreated, 0 = no growth, -100 = all killed); conditions: 10 µM

Compound | growth [%]
CCOC(=O)C1=C(N)N(c2ccc(C)cc2)C2=C(C(=O)CC(C)(C)C2)C1c1ccccc1OC (centres undefined) | 106
N#C/C(=C\c1ccc(N(c2ccccc2)c2ccccc2)cc1)C(N)=O | 48.9
NC1=NC(c2ccccc2Cl)N=C(Nc2nn[nH]n2)N1 (centres undefined) | 108
O=C(N/N=C/c1ccc(-c2cccc([N+](=O)[O-])c2)o1)c1[nH]c2ccc(Br)cc2c1-c1ccccc1 | 38.7

test system: NCI-H460 lung; experiment: as above; conditions: 10 µM

Compound | growth
CNC(=O)c1cccc(N2CCc3c2ccc(NC(=O)Nc2ccc(N4CCN(C)CC4)c(C(F)(F)F)c2)c3F)c1 | -81% (active)
CC(=O)Nc1ccc(-n2cnc3cc(-c4ccc(O)cc4)ccc32)cc1C | 36.4%
CN(C)c1nc(NCCNS(=O)(=O)c2ccc(C(=O)/C=C/c3ccccc3)cc2)nc(Nc2ccc(F)cc2)n1 | 14.9%
O=C1CCC(N2Cc3c(C#CCCCNC(=O)c4ccc(NC(=O)[C@@H]5NC6(CCCCC6)[C@@]6(C(=O)Nc7cc(Cl)ccc76)[C@H]5c5cccc(Cl)c5F)cc4)cccc3C2=O)C(=O)N1 (some centres undefined) | 33.1%
COc1cc(C2CC(c3ccccc3)=Nc3c(N)nc(N)nc3N2)ccc1Oc1nc(Nc2ccc(F)cc2)nc(N(C)C)n1 (centres undefined) | 10.6%
CCOC(=O)C1=C(N)N(c2ccc(Cl)cc2)C2=C(C(=O)CC(C)(C)C2)C1c1ccc(N2CCOCC2)cc1 (centres undefined) | 94%
O=C(c1ccc(Cl)cc1)C1[C@H](c2ccccc2Br)[C@@H](c2ccccc2)NC12C(=O)Nc1ccc(Cl)cc12 (some centres undefined) | -13.5% (active)
Nc1nc(Nc2ccc(Cl)cc2)nn1Cc1cccc(Br)c1 | 17.9%
O=S(=O)(Nc1ncccn1)c1ccc(-n2c(-c3ccccc3)nc(-c3ccccc3)c2-c2ccccc2)cc1 | 88.1%
CN1CCc2c(sc3ncnc(N/N=C/c4cn(-c5ccccc5)nc4-c4ccc(Cl)cc4)c23)C1 | 1.06% (active)
Nc1nnc(-c2c[nH]c3ncccc23)c(-c2c[nH]c3ccc(Br)cc23)n1 | 27.2%
Cc1cc(=O)oc2cc(OCCCCOc3ccc(/C=C/C(=O)Nc4ccccc4[N+](=O)[O-])cc3)ccc12 | 119%
COc1ccc(-c2nc(S(=O)(=O)c3ccc(C)cc3)c(S(C)(=O)=O)o2)cc1 | 4.05% (active)
CN1CCN(Cc2ccc(C(=O)Nc3cccc(Nc4ccc5c(O)cccc5n4)c3)cc2C(F)(F)F)CC1 | -18.5% (active)
O=C1NC(=NC23CC4CC(CC(C4)C2)C3)N/C1=C\c1ccc2ncccc2n1 | -8.97% (active)
COc1csc(/C=N/NC(=O)c2[nH]c3ccc(Br)cc3c2-c2ccccc2)c1 | -5.74% (active)
O=C(Cn1nc(-c2ccccc2)ccc1=O)NNC(=S)NC1CCCCC1 | 136%
NS(=O)(=O)c1ccc(NC(=O)CSc2ccc(-c3ccccc3)nn2)c(Br)c1 | 82.4%
O=c1c2ccccc2nc(COc2ccccc2)n1/N=C/c1ccc(F)cc1 | 85.4%
O=C(Nc1ccc(Cl)c([N+](=O)[O-])c1)Nc1ccc(Cl)c([N+](=O)[O-])c1 | 9.48% (active)
O=C(Nc1ccc(OCc2ccccc2)cc1)Nc1ccc(Cl)c(C(F)(F)F)c1 | 3.69% (active)
COc1ccc2nc(Cl)c(-c3cc(-c4ccccc4)nc(N)n3)cc2c1 | 3.53% (active)
CN1CCN(c2ccc(Nc3nc(NCCCNC(=O)c4ccccc4)c4sccc4n3)cc2)CC1 | 67.6%
O=C1Nc2ccc(F)cc2/C1=C/c1cccc(OCc2ccccc2)c1 | 7.06% (active)
Cc1noc2c(Cc3ccc([N+](=O)[O-])cc3)nn(CC(=O)N/N=C/c3ccc(Cl)cc3)c(=O)c12 | 46.2%
O=c1[nH]c2ccc(Cl)cc2cc1CSc1ccc(Nc2nccc(-c3ccc(Cl)cc3)n2)cc1 | -27.6% (active)
O=S(=O)(Nc1ncccn1)c1ccc(-n2c(-c3ccc(Br)cc3)nc(-c3ccccc3)c2-c2ccccc2)cc1 | 31.7%
Cc1ccc(C(=O)NNC(=O)CSc2nc3ccccc3c(=O)[nH]2)cc1 | 108%
CCCn1c(O)c(N=Nc2nc(-c3cc4ccccc4oc3=O)cs2)c2cc(Br)ccc21 | 110%
CN1CCN(c2ccc(Nc3nc(NCCNC(=O)c4ccc(C(F)(F)F)cc4)c4sccc4n3)cc2)CC1 | 16.7%
